# In PMC8384837, “Expanding the binding specificity for RNA recognition by a PUF domain”:
# Where a chain is given by its changes, count along the chain named.
# Assays:
# Test in all cases: yeast three-hybrid, YBZ-1, SC-Leu-His + 0.5 mM 3-AT, 4 days
# Settings in all cases: tags: N-Gal4 AD-HA kept; label: inside an RPR1-promoter hybrid RNA with tandem MS2 sites; ssRNA
# [1] = biological target: PUM1 PUF domain R3-EWL (Homo sapiens, UniProt Q14671 828-1176, C935E;R936W;Q939L)
# Method in brief: (§1)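 Each repeat of the Pumilio-1 PUF domain was randomized at its three base-contacting residues, and these libraries were co-expressed from a centromeric plasmid with matching RNA elements in strain YBZ-1. After four days on SC-Leu (input) or SC-Leu-His + 0.5 mM 3-AT (selection), the repeat regions were PCR-amplified and Illumina-sequenced. The interaction score compares variant frequency between input and selection as a log change, computed in log2 with a pseudocount of 1 for absent variants.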
# [2] = biological target: T1, PUM1 PUF domain R6-TFK (Homo sapiens, UniProt Q14671 828-1176, N1043T;Y1044F;Q1047K)
# T1 sequence: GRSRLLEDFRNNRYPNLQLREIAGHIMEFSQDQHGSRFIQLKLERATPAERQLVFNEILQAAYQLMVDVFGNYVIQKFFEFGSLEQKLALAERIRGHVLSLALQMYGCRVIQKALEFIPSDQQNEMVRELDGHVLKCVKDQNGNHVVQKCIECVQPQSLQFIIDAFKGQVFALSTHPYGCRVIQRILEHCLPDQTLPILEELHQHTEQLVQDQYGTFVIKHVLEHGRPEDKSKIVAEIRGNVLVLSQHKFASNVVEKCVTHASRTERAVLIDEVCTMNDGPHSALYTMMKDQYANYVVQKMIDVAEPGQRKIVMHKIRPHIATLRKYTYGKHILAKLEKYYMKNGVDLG
# Method in brief: as §1
# [3] = biological target: T2, PUM1 PUF domain R6-HFF (Homo sapiens, UniProt Q14671 828-1176, N1043H;Y1044F;Q1047F)
# T2 sequence: T1 sequence with T216H, K220F
# Method in brief: as §1
# [4] = biological target: PUM1 PUF domain R4-VLY (Homo sapiens, UniProt Q14671 828-1176, N971V;H972L;Q975Y)
# Method in brief: as §1
# [5] = biological target: T3, PUM1 PUF domain R6-AWE (Homo sapiens, UniProt Q14671 828-1176, N1043A;Y1044W;Q1047E)
# T3 sequence: T1 sequence with T216A, F217W, K220E
# Method in brief: as §1
# [6] = biological target: PUM1 PUF domain R2-IWE (Homo sapiens, UniProt Q14671 828-1176, N899I;Y900W;Q903E)
# Method in brief: as §1
# [7] = biological target: PUM1 PUF domain R1-NLV (Homo sapiens, UniProt Q14671 828-1176, S863N;R864L;Q867V)
# Method in brief: as §1
# [8] = biological target: PUM1 PUF domain R8-YYF (Homo sapiens, UniProt Q14671 828-1176, N1122Y;Q1126F)
# Method in brief: as §1
# [9] = biological target: PUM1 PUF domain R1-HFK (Homo sapiens, UniProt Q14671 828-1176, S863H;R864F;Q867K)
# Method in brief: as §1
sequence,measurement,setting,value
GGCUAGAACUAGUGGAUCCCCCGGCGCCCGGCGGCUCGAGCCCGGGUAAGUGUAAAUAGUCUGCAUGCCGCCGGGCGCCAUGCCUGCAGGUCGACUCUAGAAAACAUG,binding signal,[1],5.03 log2 enrichment (interaction score)
same,binding signal,[2],7.02 log2 enrichment (interaction score)
same,binding signal,[3],4.43 log2 enrichment (interaction score)
same,binding signal,[4],4.53 log2 enrichment (interaction score)
GGCUAGAACUAGUGGAUCCCCCGGCGCCCGGCGGCUCGAGCCCGGGUAAGUGUAAUUAGUCUGCAUGCCGCCGGGCGCCAUGCCUGCAGGUCGACUCUAGAAAACAUG,binding signal,[1],4.51 log2 enrichment (interaction score)
GGCUAGAACUAGUGGAUCCCCCGGCGCCCGGCGGCUCGAGCCCGGGUAAGUGAAAAUAGUCUGCAUGCCGCCGGGCGCCAUGCCUGCAGGUCGACUCUAGAAAACAUG,binding signal,[5],7.15 log2 enrichment (interaction score)
same,binding signal,[2],2.81 log2 enrichment (interaction score)
GGCUAGAACUAGUGGAUCCCCCGGCGCCCGGCGGCUCGAGCCCGGGUAAGUGGAAAUAGUCUGCAUGCCGCCGGGCGCCAUGCCUGCAGGUCGACUCUAGAAAACAUG,binding signal,[5],4.11 log2 enrichment (interaction score)
GGCUAGAACUAGUGGAUCCCCCGGCGCCCGGCGGCUCGAGCCCGGGUAAGUGUAAAAAGUCUGCAUGCCGCCGGGCGCCAUGCCUGCAGGUCGACUCUAGAAAACAUG,binding signal,[6],4.65 log2 enrichment (interaction score)
GGCUAGAACUAGUGGAUCCCCCGGCGCCCGGCGGCUCGAGCCCGGGUAAGUGUAAAUUGUCUGCAUGCCGCCGGGCGCCAUGCCUGCAGGUCGACUCUAGAAAACAUG,binding signal,[7],2.72 log2 enrichment (interaction score)
GGCUAGAACUAGUGGAUCCCCCGGCGCCCGGCGGCUCGAGCCCGGGUAAGCGUAAAUAGUCUGCAUGCCGCCGGGCGCCAUGCCUGCAGGUCGACUCUAGAAAACAUG,binding signal,[8],5.85 log2 enrichment (interaction score)
GGCUAGAACUAGUGGAUCCCCCGGCGCCCGGCGGCUCGAGCCCGGGUAAGUGUAAAUCGUCUGCAUGCCGCCGGGCGCCAUGCCUGCAGGUCGACUCUAGAAAACAUG,binding signal,[9],2.71 log2 enrichment (interaction score)
